4 compounds from PubChem BioAssay (EPA / NIEHS) can be followed below.

The nature of experiment [1]: CEETOX_H295R_PROG: CeeTox H295R High-throughput Steroidogenesis Assay for Progesterone (PROG) (AID 2283442). The note with it: actives raise or lower the signal. The procedure, abridged: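 Steps: seed H295R cells and let them adhere overnight; prime 48 h with 10 uM forskolin; dose with compound in DMSO at 0.1% final for 48 h; extract medium steroids with MTBE; measure progesterone by LC-MS/MS. MTT viability was run in the same wells.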

Read-out in experiment [2]: Tumor necrosis factor receptor superfamily member 6 (Homo sapiens) (UniProt P25445)
Kind of experiment: LTEA_HepaRG_FAS: Life Technologies and Expression Analysis (LTEA) Assay for Fas cell surface death receptor (FAS) using HepaRG (AID 2283447). The note with it: mRNA level, 48 h; actives raise or lower the signal. The essentials:
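Differentiated HepaRG cells in serum-free induction medium were exposed 48 h to 8 half-log concentrations up to 100 uM in 0.5% DMSO, in duplicate. FAS mRNA was measured by qRT-PCR normalised to ACTB, GAPDH and POLR2A; bidirectional fit versus DMSO.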

Read-out in experiment [3]: Fatty acid synthase (Homo sapiens) (UniProt P49327)
Kind of experiment: LTEA_HepaRG_FASN: Life Technologies and Expression Analysis (LTEA) Assay for Fatty Acid Synthase (FASN) using HepaRG (AID 2283448).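 As to AC50: differentiated human HepaRG liver cells in serum-free induction medium.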 The note with it: mRNA level, 48 h; actives raise or lower the signal. The essentials: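 HepaRG, 48 h exposure, 8-pt half-log series top 100 uM, 0.5% DMSO vehicle, duplicates. Readout: FASN transcript by Fluidigm qRT-PCR; housekeeping-normalized; bidirectional curve fit vs DMSO baseline.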

Read-out in experiment [4]: Cyclin D2 (CCND2), CCND2 (gene 894)
Description: LTEA_HepaRG_CCND2: Life Technologies and Expression Analysis (LTEA) Assay for Cyclin D2 (CCND2) using HepaRG (AID 2283449).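 Also: CCND2 transcript measured by TaqMan qRT-PCR and normalised to three housekeeping genes.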 The note with it: mRNA level, 48 h; actives raise or lower the signal. The essentials:
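HepaRG, 48 h dosing, 8-pt half-log curve from 100 uM, 0.5% DMSO; duplicate wells. Readout: CCND2 transcript by microfluidic qRT-PCR, housekeeping-normalised; bidirectional fit vs DMSO baseline.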

Read-out in experiment [5]: Cyclin Dependent Kinase Inhibitor 1A (CDKN1A), CDKN1A (gene 1026)
Description: LTEA_HepaRG_CDKN1A: Life Technologies and Expression Analysis (LTEA) Assay for Cyclin Dependent Kinase Inhibitor 1A (CDKN1A) using HepaRG (AID 2283450). The note with it: mRNA level, 48 h; actives raise or lower the signal. The procedure, abridged:
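Read-out is CDKN1A mRNA by TaqMan qRT-PCR, normalized to three housekeeping genes and fitted in both directions against the DMSO baseline. Human HepaRG cells were treated 48 h with test chemicals up to 100 uM in half-log steps, 0.5% DMSO.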

Read-out in experiment [6]: Cyclin D1 (CCND1), CCND1 (gene 595)
Kind of experiment: LTEA_HepaRG_CCND1: Life Technologies and Expression Analysis (LTEA) Assay for Cyclin D1 (CCND1) using HepaRG (AID 2283451). The note with it: mRNA level, 48 h; actives raise or lower the signal. The essentials:
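HepaRG plated 48 h, medium switched to serum-free induction medium, chemicals added in duplicate (top 100 uM, half-log steps, 0.5% DMSO) for 48 h, cells lysed, RNA measured by TaqMan qRT-PCR.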

Read-out in experiment [7]: catalase (CAT), CAT (gene 847)
Description: LTEA_HepaRG_CAT: Life Technologies and Expression Analysis (LTEA) Assay for catalase (CAT) using HepaRG (AID 2283452). The note with it: mRNA level, 48 h; actives raise or lower the signal. The essentials: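 HepaRG cells in serum-free induction medium, 0.5% DMSO vehicle, exposed 48 h in duplicate over 8 half-log concentrations from 100 uM. CAT mRNA measured by qRT-PCR, normalized to ACTB, GAPDH, POLR2A; bidirectional fit versus DMSO.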

Read-out in experiment [8]: Cytochrome P450 (CYP1A1), CYP1A1 (gene 1543)
Kind of experiment: LTEA_HepaRG_CYP1A1: Life Technologies and Expression Analysis (LTEA) Assay for Cytochrome P450 (CYP1A1) using HepaRG (AID 2283454). The note with it: mRNA level, 48 h; actives raise or lower the signal. The procedure, abridged:
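HepaRG, 48 h post-plating switched to serum-free induction medium; 8-pt conc-response (top 100 uM, half-log, 0.5% DMSO), duplicates, 48 h. Lysis in RLT, TaqMan qRT-PCR for CYP1A1; gain or loss vs DMSO.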

Read-out in experiment [9]: CFLAR gene, CFLAR (gene 8837)
Description: LTEA_HepaRG_CFLAR: Life Technologies and Expression Analysis (LTEA) Assay for CFLAR gene using HepaRG (AID 2283455). The note with it: mRNA level, 48 h; actives raise or lower the signal. The essentials: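 qRT-PCR read-out (Fluidigm/TaqMan) of CFLAR mRNA, normalized to three housekeeping genes, in differentiated human HepaRG cells after 48 h chemical exposure; 8-point half-log series from 100 uM in 0.5% DMSO; bidirectional curve fitting versus DMSO.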

Read-out in experiment [10]: growth arrest and DNA damage 45 (GADD45A), GADD45A (gene 1647)
Kind of experiment: LTEA_HepaRG_GADD45A: Life Technologies and Expression Analysis (LTEA) Assay for growth arrest and DNA damage 45 (GADD45A) using HepaRG (AID 2283458). The note with it: mRNA level, 48 h; actives raise or lower the signal. The procedure, abridged: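 HepaRG, 48 h exposure, 8 conc. (top 100 uM, half-log steps), 0.5% DMSO vehicle, duplicates. Read-out: qRT-PCR mRNA level, housekeeping-normalized (ACTB/GAPDH/POLR2A). Curves fit bidirectionally vs DMSO baseline.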

Read-out in experiment [11]: Forkhead box O3 (FOXO3), FOXO3 (gene 2309)
Kind of experiment: LTEA_HepaRG_FOXO3: Life Technologies and Expression Analysis (LTEA) Assay for Forkhead box O3 (FOXO3) using HepaRG (AID 2283459). The note with it: mRNA level, 48 h; actives raise or lower the signal. The procedure, abridged: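 qRT-PCR readout of FOXO3 transcript, normalized to three housekeeping genes (ACTB, GAPDH, POLR2A); gain or loss fitted against 0.5% DMSO vehicle. HepaRG cells, 48 h chemical exposure, 8-point half-log series, top 100 uM.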

Read-out in experiment [12]: ABC Transporter (ABCC3), ABCC3 (gene 8714)
Kind of experiment: LTEA_HepaRG_ABCC3: Life Technologies and Expression Analysis (LTEA) Assay for ABC Transporter (ABCC3) using HepaRG (AID 2283462). The note with it: mRNA level, 48 h; actives raise or lower the signal. The essentials: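 Human HepaRG, 48 h dosing, 8-pt half-log series from 100 uM, 0.5% DMSO vehicle, duplicates. ABCC3 mRNA by TaqMan qRT-PCR, housekeeping-normalized; bidirectional curve fit vs DMSO.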

Read-out in experiment [13]: ABC Transporter (ABCB11), ABCB11 (gene 8647)
Kind of experiment: LTEA_HepaRG_ABCB11: Life Technologies and Expression Analysis (LTEA) Assay for ABC Transporter (ABCB11) using HepaRG (AID 2283463). The note with it: mRNA level, 48 h; actives raise or lower the signal. The procedure, abridged:
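HepaRG, 48 h exposure, 8-pt half-log CRC top 100 uM, 0.5% DMSO vehicle, duplicates. Readout: TaqMan qRT-PCR of ABCB11 mRNA, housekeeping-normalized (ACTB/GAPDH/POLR2A). Bidirectional fit vs DMSO baseline.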

Read-out in experiment [14]: ABC Transporter (ABCC2), ABCC2 (gene 1244)
Kind of experiment: LTEA_HepaRG_ABCC2: Life Technologies and Expression Analysis (LTEA) Assay for ABC Transporter (ABCC2) using HepaRG (AID 2283464). The note with it: mRNA level, 48 h; actives raise or lower the signal. The essentials:
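HepaRG, 48 h post-plating; serum-free induction medium; cpd 8-pt, 100 uM top, half-log, 0.5% DMSO, duplicate, 48 h. Readout: ABCC2 mRNA by qRT-PCR, norm. ACTB/GAPDH/POLR2A. Bidirectional fit vs DMSO baseline.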

Read-out in experiment [15]: Broad substrate specificity ATP-binding cassette transporter ABCG2 (Homo sapiens) (UniProt Q9UNQ0)
Description: LTEA_HepaRG_ABCG2: Life Technologies and Expression Analysis (LTEA) Assay for ABC Transporter (ABCG2) using HepaRG (AID 2283465). The note with it: mRNA level, 48 h; actives raise or lower the signal. The procedure, abridged:
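HepaRG, 48 h exposure, 8-pt half-log series from 100 uM, 0.5% DMSO vehicle, duplicates. Readout: ABCG2 transcript by qRT-PCR (Fluidigm array), housekeeping-normalized; bidirectional curve fit relative to DMSO baseline.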

Read-out in experiment [16]: flavin-containing dimethylaniline monooxygenases 3 (FMO3), FMO3 (gene 2328)
Kind of experiment: LTEA_HepaRG_FMO3: Life Technologies and Expression Analysis (LTEA) Assay for flavin-containing dimethylaniline monooxygenases 3 (FMO3) using HepaRG (AID 2283453).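 As to AC50: differentiated human HepaRG liver cells in serum-free induction medium.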 The note with it: mRNA level, 48 h; actives raise or lower the signal. The essentials: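 Eight-point concentration-response in serum-free HepaRG cultures (top 100 uM, 0.5% DMSO, 48 h). Read-out: FMO3 mRNA level normalized to three endogenous control genes, fitted bidirectionally versus vehicle.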

Read-out in experiment [17]: Forkhead box O1 (FOXO1), FOXO1 (gene 2308)
Description: LTEA_HepaRG_FOXO1: Life Technologies and Expression Analysis (LTEA) Assay for Forkhead box O1 (FOXO1) using HepaRG (AID 2283456). The note with it: mRNA level, 48 h; actives raise or lower the signal. The essentials: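 HepaRG, 48 h exposure, 8-pt half-log series from 100 uM in 0.5% DMSO, duplicates; Fluidigm qRT-PCR mRNA, housekeeping-normalised; bidirectional fit vs DMSO baseline.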

Read-out in experiment [18]: ABC Transporter (ABCB1), ABCB1 (gene 5243)
Description: LTEA_HepaRG_ABCB1: Life Technologies and Expression Analysis (LTEA) Assay for ABC Transporter (ABCB1) using HepaRG (AID 2283460). The note with it: mRNA level, 48 h; actives raise or lower the signal. The essentials: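 HepaRG, 48 h exposure, 8-pt half-log series from 100 uM, 0.5% DMSO vehicle, duplicates. Readout: ABCB1 transcript by Fluidigm TaqMan qRT-PCR, housekeeping-normalized; bidirectional curve fit vs DMSO baseline.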

Read-out in experiment [19]: growth arrest and DNA damage 45 (GADD45B), GADD45B (gene 4616)
Kind of experiment: LTEA_HepaRG_GADD45B: Life Technologies and Expression Analysis (LTEA) Assay for growth arrest and DNA damage 45 (GADD45B) using HepaRG (AID 2283461). The note with it: mRNA level, 48 h; actives raise or lower the signal. The essentials: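 HepaRG, ~100,000 cells/well, 48 h plating; serum-free induction medium; cpd 100 uM top, half-log x8, 0.5% DMSO, duplicate, 48 h; lysis in RLT, RNA isolation, qRT-PCR; norm ACTB/GAPDH/POLR2A; bidirectional fit vs DMSO.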

Activity calls are given as the source filed them. The calls were made as follows: active = hit-call score of the fitted dose curve at least 0.9, where 1 is the maximum; inactive = score below 0.9.

Broad substrate specificity ATP-binding cassette transporter ABCG2 (Homo sapiens), sequence (Q9UNQ0 whole entry, looked up): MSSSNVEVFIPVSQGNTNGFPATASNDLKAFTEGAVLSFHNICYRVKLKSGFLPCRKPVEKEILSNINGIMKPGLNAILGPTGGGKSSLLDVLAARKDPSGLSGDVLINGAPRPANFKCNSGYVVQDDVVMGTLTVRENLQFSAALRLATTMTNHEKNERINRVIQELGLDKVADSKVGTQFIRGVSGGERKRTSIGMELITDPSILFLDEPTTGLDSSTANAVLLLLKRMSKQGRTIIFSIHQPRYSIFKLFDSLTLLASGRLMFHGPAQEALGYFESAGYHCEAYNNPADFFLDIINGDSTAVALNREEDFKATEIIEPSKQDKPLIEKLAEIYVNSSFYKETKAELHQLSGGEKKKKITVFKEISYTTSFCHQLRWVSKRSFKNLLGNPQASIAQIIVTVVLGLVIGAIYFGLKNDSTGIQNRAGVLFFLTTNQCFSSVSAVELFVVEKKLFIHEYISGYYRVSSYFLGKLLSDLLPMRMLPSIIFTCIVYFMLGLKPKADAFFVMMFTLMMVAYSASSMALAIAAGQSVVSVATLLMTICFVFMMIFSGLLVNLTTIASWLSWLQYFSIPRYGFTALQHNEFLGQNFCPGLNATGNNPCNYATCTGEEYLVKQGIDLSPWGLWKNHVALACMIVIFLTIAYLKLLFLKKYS
Fatty acid synthase (Homo sapiens), sequence (P49327 whole entry, looked up): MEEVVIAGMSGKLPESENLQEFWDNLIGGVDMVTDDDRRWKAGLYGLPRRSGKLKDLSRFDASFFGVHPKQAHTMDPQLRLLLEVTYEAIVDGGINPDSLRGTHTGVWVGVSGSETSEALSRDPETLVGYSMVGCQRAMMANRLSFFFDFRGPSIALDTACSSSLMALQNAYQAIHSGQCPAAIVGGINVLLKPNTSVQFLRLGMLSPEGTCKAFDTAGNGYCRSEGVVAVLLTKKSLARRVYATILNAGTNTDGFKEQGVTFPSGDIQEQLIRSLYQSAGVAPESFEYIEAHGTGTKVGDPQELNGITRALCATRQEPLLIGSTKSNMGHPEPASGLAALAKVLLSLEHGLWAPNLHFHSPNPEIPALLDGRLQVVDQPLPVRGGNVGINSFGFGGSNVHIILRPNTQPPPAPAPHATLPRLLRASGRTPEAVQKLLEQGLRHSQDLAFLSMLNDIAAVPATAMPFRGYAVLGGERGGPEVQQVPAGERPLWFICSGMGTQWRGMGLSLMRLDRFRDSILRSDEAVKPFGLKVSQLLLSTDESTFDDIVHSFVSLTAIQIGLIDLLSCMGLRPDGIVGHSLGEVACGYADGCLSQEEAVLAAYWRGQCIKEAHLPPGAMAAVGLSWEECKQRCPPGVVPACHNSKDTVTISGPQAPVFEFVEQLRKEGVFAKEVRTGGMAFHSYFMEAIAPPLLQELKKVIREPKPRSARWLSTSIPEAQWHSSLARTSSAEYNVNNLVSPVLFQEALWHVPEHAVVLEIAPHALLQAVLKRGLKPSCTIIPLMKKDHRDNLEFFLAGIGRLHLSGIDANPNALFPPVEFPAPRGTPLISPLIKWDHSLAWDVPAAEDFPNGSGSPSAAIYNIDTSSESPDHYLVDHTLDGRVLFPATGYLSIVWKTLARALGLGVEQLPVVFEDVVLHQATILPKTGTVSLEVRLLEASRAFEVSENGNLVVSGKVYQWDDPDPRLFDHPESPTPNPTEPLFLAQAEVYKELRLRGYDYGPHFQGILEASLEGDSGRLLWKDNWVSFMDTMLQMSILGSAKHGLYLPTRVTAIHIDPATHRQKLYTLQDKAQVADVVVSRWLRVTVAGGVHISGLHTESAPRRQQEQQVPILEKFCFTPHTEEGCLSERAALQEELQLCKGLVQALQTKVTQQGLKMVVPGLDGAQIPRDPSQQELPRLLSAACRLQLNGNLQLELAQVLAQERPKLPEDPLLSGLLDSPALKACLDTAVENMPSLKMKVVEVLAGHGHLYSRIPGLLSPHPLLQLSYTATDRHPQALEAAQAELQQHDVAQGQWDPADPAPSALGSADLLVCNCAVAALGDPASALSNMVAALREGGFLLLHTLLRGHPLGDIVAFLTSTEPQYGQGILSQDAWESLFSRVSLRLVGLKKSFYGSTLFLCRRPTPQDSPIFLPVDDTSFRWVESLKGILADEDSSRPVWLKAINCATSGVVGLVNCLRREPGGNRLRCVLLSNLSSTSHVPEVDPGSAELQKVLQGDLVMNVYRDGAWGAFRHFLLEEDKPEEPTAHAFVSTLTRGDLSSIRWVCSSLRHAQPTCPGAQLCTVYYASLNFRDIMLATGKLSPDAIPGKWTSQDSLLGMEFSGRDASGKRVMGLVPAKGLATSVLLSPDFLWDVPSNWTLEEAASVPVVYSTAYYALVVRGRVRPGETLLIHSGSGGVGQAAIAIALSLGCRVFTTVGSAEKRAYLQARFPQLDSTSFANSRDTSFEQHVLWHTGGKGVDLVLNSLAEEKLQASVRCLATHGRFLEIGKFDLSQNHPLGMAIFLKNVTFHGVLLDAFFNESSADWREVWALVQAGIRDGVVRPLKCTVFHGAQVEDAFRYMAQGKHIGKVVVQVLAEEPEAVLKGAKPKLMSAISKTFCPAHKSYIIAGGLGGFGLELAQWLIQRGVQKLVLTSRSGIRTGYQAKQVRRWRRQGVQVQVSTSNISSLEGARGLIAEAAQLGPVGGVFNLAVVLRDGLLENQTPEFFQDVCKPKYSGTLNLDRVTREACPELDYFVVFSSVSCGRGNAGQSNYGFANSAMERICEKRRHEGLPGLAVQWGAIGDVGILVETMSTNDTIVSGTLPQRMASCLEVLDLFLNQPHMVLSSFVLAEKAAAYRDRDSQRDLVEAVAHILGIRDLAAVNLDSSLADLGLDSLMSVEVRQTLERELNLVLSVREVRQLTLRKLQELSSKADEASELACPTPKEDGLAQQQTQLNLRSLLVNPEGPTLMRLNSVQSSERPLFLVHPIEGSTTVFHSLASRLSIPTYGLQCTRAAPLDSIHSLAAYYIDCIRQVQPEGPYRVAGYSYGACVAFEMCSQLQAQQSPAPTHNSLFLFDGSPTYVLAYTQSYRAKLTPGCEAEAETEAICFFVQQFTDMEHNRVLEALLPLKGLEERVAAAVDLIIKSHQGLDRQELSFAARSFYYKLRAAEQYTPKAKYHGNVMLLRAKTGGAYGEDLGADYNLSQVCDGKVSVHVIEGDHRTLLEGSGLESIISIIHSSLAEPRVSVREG

`COC(=O)NC(=S)Nc1ccccc1NC(=S)NC(=O)OC`: the result in [1], in experiment [2], in experiment [3], in experiment [4], in [5] and in experiment [6] was inactive. Moreover, the result in [7], in experiment [9], in experiment [10], in experiment [11], in [12] and in experiment [13] was inactive. In addition, the result in experiment [15] was inactive. The results for the AC50 in experiment [8] and in experiment [14] were 39.2 µM (active) and 35.4 µM (active), respectively.
`CCCCC(C#N)(Cn1cncn1)c1ccc(Cl)cc1` (stereo not drawn): the compound was called inactive in experiment [1], in experiment [2], in experiment [4], in experiment [6], in [7] and in experiment [16]. In addition, the outcome in experiment [9], in [10], in [11] and in [12] was inactive. The AC50 – broadly, the midpoint of the concentration-response curve, whichever way the signal moves – was 22.1 µM (active) in experiment [3]; 50 µM (active) in experiment [5]; 27.1 µM (active) in experiment [8]; 91.7 µM (active) in experiment [13]; 4.77 µM (active) in experiment [15].
Regarding `CC(C)Nc1nc(Cl)nc(NC(C)C)n1`, the outcome in [1], in experiment [2], in [3], in experiment [4], in experiment [5] and in [6] was inactive. Besides, the compound was called inactive in [16], in experiment [9], in experiment [17], in experiment [10], in [11] and in experiment [12]. Also, in experiment [15], the compound was called inactive. Also, the AC50 in [7] is 16.8 µM (active); in [8] it was 41.2 µM (active); in [18] it was 19.8 µM (active); in experiment [13] it was 73.3 µM (active); in experiment [14], 9.77 µM (active).
Consider `CCN(CC)C(=O)C(C)Oc1cccc2ccccc12` (stereo not drawn), for which the compound was called inactive in experiment [1], in experiment [2], in experiment [3], in experiment [4], in experiment [5] and in experiment [6]. The outcome in [10], in [11], in experiment [19] and in [12] was inactive. Also, the AC50 was 81.2 µM (active) in experiment [7]; 82.9 µM (active) in experiment [16]; 36.9 µM (active) in experiment [8]; 50 µM (active) in experiment [13]; 50 µM (active) in [15].
